Inconclusive results are not listed. Where a call stands in place of a potency, no number is given. Active and inactive are the calls of the source. Calls come from the whole dose curve.
Biological target: D(2) dopamine receptor (Homo sapiens) (UniProt P14416)
Assay: Dopamine D2 receptor (DRD2) small molecule agonists, cell-based qHTS assay (AID 1963594); note: nearly all actives have a fitted effect of over 35% in size
Conditions: HEK293-DRD2 cAMP HTRF, agonist mode, 30 min; series mostly up to 92.4 µM
Description: National Center for Advancing Translational Sciences [NCATS]
Division of Preclinical Innovation [DPI]
U.S. Environmental Protection Agency [EPA]
National Institutes of Environmental Health Sciences [NIEHS]
National Toxicology Program [NTP]
U.S. Food and Drug Administration [FDA]
DRD2 is the D2 subtype of the dopamine receptor, which is coupled to Gi subtype of G protein-coupled receptor. This G protein-coupled receptor inhibits adenylyl cyclase activity. The DRD2-HEK293 cell line stably expressing D2 dopamine receptor can be used for screening agonists and antagonists of interactions between D2 and its ligands. The Hek293-DRD2 cAMP assay is based on HTRF technology. It measures changes of cAMP accumulation in response to Gi coupled GPCR activation or inhibition.
Tox21 Assay Protocol Summary:
DRD2-Hek293 cells were dispensed at 600 cells/3uL/well in 1536-well white plates using a Multidrop Dispenser. After the assay plates were incubated at a 37 C/5% CO2 incubator for 24 h, 1 uL of Ro20-1724 at final concentration of 0.1 mM was transferred to the assay plate by a Flying Reagent Dispenser. Following Ro20-1724 addition, 23 nL of compound dissolved in DMSO, positive controls or DMSO only was added to the assay plates via Wako pintool station. The assay plates were incubated at room temperature for 10 min. Next, 1 uL of NKH477 at 200nM was added into the plates. After the assay plates were incubated at room temperature for an additional 30 min, 2.5 ul/well of cAMP-d2 and 2.5 ul/well of anti-cAMP-cryptate were added respectively into the assay plates using a Flying Reagent Dispenser. The plates were incubated at room temperature for 1 h. The fluorescence intensity in the plates was measured at 340 nm excitation and 665 & 620 nm emission by an Envision plate reader.

Sequence of D(2) dopamine receptor (Homo sapiens) (P14416 whole entry, looked up): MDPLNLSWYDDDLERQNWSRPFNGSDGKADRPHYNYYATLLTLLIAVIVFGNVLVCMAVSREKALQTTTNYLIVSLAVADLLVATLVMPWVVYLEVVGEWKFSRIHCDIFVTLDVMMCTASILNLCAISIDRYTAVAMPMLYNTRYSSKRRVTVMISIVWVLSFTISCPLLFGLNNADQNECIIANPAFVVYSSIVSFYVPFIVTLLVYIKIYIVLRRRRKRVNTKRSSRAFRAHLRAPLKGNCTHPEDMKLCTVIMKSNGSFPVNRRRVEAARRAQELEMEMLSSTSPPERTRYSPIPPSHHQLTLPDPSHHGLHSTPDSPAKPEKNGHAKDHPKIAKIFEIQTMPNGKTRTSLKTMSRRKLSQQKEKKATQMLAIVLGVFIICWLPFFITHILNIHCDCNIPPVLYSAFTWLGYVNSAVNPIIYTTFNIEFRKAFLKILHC

| SMILES | Potency | activation |
| --- | --- | --- |
| CC(C=O)Cc1ccc(C(C)C)cc1 (stereo not given) | inactive |  |
| OCCN1CN(CCO)CN(CCO)C1 | inactive |  |
| CCOC(=O)/C=C/C(=O)OCC | inactive |  |
| N[C@H](C(=O)O)[C@@H](O)c1ccc(O)c(O)c1 | inactive |  |
| O=C(O)CNC(=O)c1ccc([N+](=O)[O-])cc1 | inactive |  |
| COC(=O)c1c(C)cc(O)c(C)c1O | inactive |  |
| NCc1ccco1 | inactive |  |
| CCC(CO)(CO)COCC(CC)(CO)CO | inactive |  |
| S=C1NC=NC2N=CNC12 (stereo not given) | inactive |  |
| NCCS | inactive |  |
| Nc1cccc(S(=O)(=O)c2cccc(N)c2)c1 | inactive |  |
| CC1=CCC(=C(C)C)CC1 | inactive |  |
| CCOC(=O)[C@H](CCc1ccccc1)N[C@@H](C)C(=O)N(CC(=O)O)C1Cc2ccccc2C1 | inactive |  |
| C#CC(C)N(C)C(=O)Nc1ccc(Cl)cc1 (stereo not given) | inactive |  |
| C=C(C)CCO | inactive |  |
| CC1=C2[C@H](/C=C(\C)C(=O)O)CC[C@@H](C)[C@H]2CC1 | inactive |  |
| CCCCCCCCCCCCCCCC[N+](C)(C)CCN(Cc1ccc(OC)cc1)c1ncccn1 | inactive |  |
| CC(=O)N(CC(=O)N(C)C)c1ccccc1 | inactive |  |
| CCCSS/C(CCO)=C(\C)N(C=O)Cc1cnc(C)nc1N | inactive |  |
| CC(C)=CC1CC(C)CCO1 (stereo not given) | inactive |  |

| SMILES | Potency | activation |
| --- | --- | --- |
| CCOC(=O)c1ccccc1O | inactive |  |
| CCOC(=O)N1CCC(n2c(=O)[nH]c3cc(Cl)ccc32)CC1 | inactive |  |
| CCCC(C)C=O (stereo not given) | inactive |  |
| CCOC(=O)C1CC(=O)C(=C(O)C2CC2)C(=O)C1 (stereo not given) | inactive |  |
| CC(C)(C)N | inactive |  |
| CCCCC1CCCCC(=O)O1 (stereo not given) | inactive |  |
| C/C=C(\C)C(=O)OCCC(C)CCC=C(C)C (stereo not given) | inactive |  |
| N[C@@H](CSCCCO)C(=O)O |  | 5.68% [at 19 µM] (inactive) |
| O=CN1CCOCC1 | inactive |  |
| CCCCCCCCCCCCCCCCCCOCCO |  | -2.91% [at 19 µM] (inactive) |
| OC1(c2ccccc2)CCNCC1 | inactive |  |
| CC(=O)Nc1ccc(N)cc1 | inactive |  |
| O=C(OCC1CO1)C1CCCCC1C(=O)OCC1CO1 (stereo not given) | inactive |  |
| Nc1ncnc(Nc2ccccc2)n1 | inactive |  |
| Cc1cc(O)c(C(C)(C)C)cc1Sc1cc(C(C)(C)C)c(O)cc1C | inactive |  |
| CC(C)[N+](C)(C)CC(O)COc1cccc2ccccc12 (stereo not given) | inactive |  |
| O=C(CCCCCCCCc1cccnc1)N1CCC(C=C(c2ccccc2)c2ccccc2)CC1 | inactive |  |
| CCCCOc1ccc(C(=O)CCN2CCCCC2)cc1 | inactive |  |
| c1ccc(CCNc2nc(-c3ccccc3)cs2)cc1 | inactive |  |
| CCC(C=O)CC | inactive |  |
